Experimental data reported in PubChem BioAssay (NCI).
Compounds without any hit were thinned out: in the full panel of roughly 83,000, 20% have a hit.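 96-well plates, one dose, 48 hours. Percent growth reported; active if below 10.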 Active and inactive are the calls of the source.

What was measured:
Assay in all cases: NCI-60 one-dose screen, 48 h (100 = growth as untreated, 0 = no growth, -100 = all killed)
Settings in all cases: 10 µM unless noted
[1] = test system: DU-145 prostate
[2] = test system: K-562 leukemia
[3] = test system: MALME-3M melanoma
[4] = test system: MDA-MB-231 breast
[5] = test system: RXF 393 renal
[6] = test system: SF-268 CNS
[7] = test system: SF-295 CNS
[8] = test system: SF-539 CNS
[9] = test system: UACC-257 melanoma
[10] = test system: M14 melanoma
[11] = test system: HCT-15 colon
[12] = test system: HT29 colon
[13] = test system: SNB-75 CNS
[14] = test system: U251 CNS
[15] = test system: PC-3 prostate
[16] = test system: SK-MEL-5 melanoma
[17] = test system: UACC-62 melanoma
[18] = test system: LOX IMVI melanoma
[19] = test system: SK-MEL-28 melanoma
[20] = test system: SNB-19 CNS

Measured: growth

CCCCCCCCCCNC(=O)CCl
inactive: [1] 91.1% | [2] 85.3% | [3] 87.9% | [4] 90.4% | [5] 75.3% | [6] 82.2% | [7] 102% | [8] 84.1% | [9] 84.3% | [10] 83.9% | [11] 72.4% | [12] 84.2% | [13] 45.5% | [14] 69.8% | [15] 66.1% | [16] 72.9% | [17] 73.8% | [18] 50.9% | [19] 105%

CCN(CC)CC(C)Nc1ccc([N+](=O)[O-])c2sc3ccccc3c(=O)c12 (stereo unspecified)
active: [2] -14.2% | [3] -6.6% | [9] -10.4% | [16] 5.5%
inactive: [1] 27.6% | [4] 51.5% | [5] 32.4% | [6] 27.3% | [7] 25% | [8] 29.5% | [10] 44.9% | [11] 23.6% | [12] 12% | [13] 36.3% | [14] 28.4% | [15] 14.6% | [17] 33.5% | [18] 14.7%

O=c1c(/C=C/c2ccco2)nnc(SCCN2CCOCC2)n1/N=C/c1ccc([N+](=O)[O-])cc1
inactive: [1] 111% | [2] 93.3% | [3] 95.9% | [4] 103% | [5] 87.6% | [6] 96.5% | [7] 107% | [8] 94% | [9] 94.1% | [10] 99.9% | [11] 99% | [12] 106% | [13] 99.9% | [14] 104% | [15] 96.5% | [16] 91.1% | [17] 96.2% | [18] 106% | [19] 104%

O=C(O)c1ccc2c(c1Sc1ccccc1)C(=O)c1ccccc1C2=O
inactive: [1] 107% | [2] 112% | [3] 83.4% | [4] 90.1% | [5] 98.6% | [6] 101% | [7] 91.3% | [8] 84.5% | [9] 96.3% | [10] 107% | [11] 109% | [12] 96% | [13] 78.1% | [14] 103% | [15] 88.3% | [16] 93.6% | [17] 87.5% | [18] 89.5% | [19] 139%

O=C(/C=C/c1ccc(Cl)cc1)c1ccc(O)c(CN2CCN(c3cc4c(cc3F)c(=O)c(C(=O)O)cn4C3CC3)CC2)c1
inactive: [1] 63.5% | [2] 50.7% | [3] 59.8% | [4] 77.2% | [5] 45.4% | [6] 42% | [7] 45% | [8] 53.5% | [9] 90.2% | [10] 52.6% | [11] 45.4% | [12] 33.8% | [20] 33.2% | [15] 47.3% | [16] 29.8% | [17] 38.2% | [18] 38.6% | [19] 62.1%
active: [13] 4.51%

Cc1ccc2c(c1)C(=O)c1c-2c(OCCCN(C)C)nc2ccccc12
active: [2] -59.4% | [3] -71.7% | [4] -22.7% | [10] -82.2% | [11] -17.8% | [12] -33% | [14] 4.38% | [17] -66% | [18] -71.9% | [19] -54%
inactive: [1] 34.3% | [5] 30.1% | [6] 30.8% | [7] 60% | [8] 14.4% | [9] 69.5% | [13] 38.5% | [15] 18.6% | [16] 28.5%

Cc1nn(-c2ccccc2)c2nc(C)n(-c3ccc(Br)cc3)c(=O)c12
inactive: [3] 45.9% | [4] 50.3% | [6] 51.2% | [9] 60% | [11] 17.4% | [20] 47.5% | [15] 26.4% | [17] 38.7% | [18] 45.6% | [19] 69.3%
active: [1] 8.77% | [2] 9.29% | [5] -15.8% | [7] 4.98% | [8] -5.52% | [10] 9.88% | [12] -15.7% | [13] -6.84% | [16] 5.34%

CCN(CC)CCCNc1cc(OC)cc2nc3cc(Cl)ccc3nc12
active: [1] 0.94% | [2] -56.5% | [3] -84.7% | [4] -25.9% | [5] -10.9% | [6] -35.5% | [8] -77.6% | [9] -79.7% | [10] -94.2% | [11] -11.9% | [12] -9.49% | [13] -2.74% | [14] 4.3% | [15] 2.49% | [16] -99.5% | [17] -80.6% | [18] -58.7% | [19] -79.1%
inactive: [7] 18.1%

CCCCCCCCCc1cc(CN2CCCCC2)c(O)c(CN2CCCCC2)c1
inactive: [1] 66.4% | [2] 31.8% | [3] 75.1% | [4] 30.9% | [5] 78.3% | [6] 71.7% | [7] 64.6% | [8] 60.9% | [9] 58.8% | [10] 68.3% | [11] 52.3% | [12] 40.5% | [13] 60.6% | [14] 45.1% | [15] 53.7% | [16] 40% | [17] 72.9% | [18] 48.6% | [19] 74%

CNc1cc2nc3cc(NC)c(C)cc3cc2cc1C
inactive: [1] 18.5% | [2] 21.1% | [3] 41.3% | [4] 28.7% | [5] 11.9% | [6] 11.3% | [7] 10% | [8] 10.4% | [9] 29.2% | [10] 24.8% | [11] 11.1% | [12] 10% | [13] 16.5% | [15] 18.2% | [16] 35.7% | [17] 45.7% | [19] 46%
active: [14] 9.07% | [18] 6.5%

Cc1ccc(/C=C2\Oc3cc(OCC(=O)c4ccc(Cl)cc4)ccc3C2=O)cc1
inactive: [1] 112% | [2] 95.2% | [3] 90% | [4] 107% | [5] 99.5% | [6] 119% | [7] 114% | [8] 103% | [9] 98.1% | [10] 102% | [11] 93.1% | [12] 104% | [13] 103% | [14] 97.5% | [15] 428% | [16] 86.3% | [17] 92.7% | [18] 98.8% | [19] 48.4%

COc1ccc(Cl)cc1Nc1nc(C(F)(F)F)ccc1C(=O)N/N=C/c1cccnc1
inactive: [1] 53.7% | [2] 36.1% | [3] 42.6% | [4] 49.3% | [5] 60.9% | [6] 48.9% | [7] 81.6% | [8] 45.9% | [9] 72.7% | [10] 52.9% | [11] 29.1% | [12] 49.6% | [13] 67.1% | [14] 40.4% | [15] 43.7% | [16] 22.2% | [17] 50.9% | [18] 36.3% | [19] 59.9%

C/C=C/C(N)=O
inactive: [1] 106% | [2] 109% | [3] 99.7% | [4] 108% | [5] 108% | [6] 104% | [7] 106% | [8] 101% | [9] 108% | [10] 95.5% | [11] 96.9% | [12] 102% | [13] 90.6% | [14] 104% | [15] 93.9% | [16] 96.7% | [17] 105% | [18] 99.3% | [19] 93%

OC(c1cc(-c2ccccc2)nc2ccc(Cl)cc12)C1CCCCN1 (stereo unspecified)
inactive: [1] 60.1% | [5] 56.3% | [6] 60.7% | [7] 96.2% | [8] 67.5% | [9] 70.9% | [13] 61.9% | [14] 21.5% | [15] 49.4%
active: [2] -18.4% | [3] -41.3% | [4] -30.5% | [10] -66.3% | [11] -12.3% | [12] -3.87% | [16] -5.63% | [17] -31.2% | [18] -83.2% | [19] -76.9%

Nc1cc(-c2nc3sccn3c2-c2ccnc(NCCCNS(=O)(=O)c3ccc(F)cc3)n2)ccc1F
inactive: [1] 58.6% | [2] 26.8% | [3] 37.1% | [4] 62.5% | [5] 52.1% | [6] 62% | [7] 67.5% | [8] 73.2% | [9] 57.9% | [10] 31% | [11] 28.3% | [12] 17.8% | [13] 68.7% | [20] 88% | [15] 48.6% | [17] 21.2% | [18] 34.1% | [19] 50.7%

CCOC(=S)SCc1ccc(Cl)cc1
inactive: [1] 106% | [2] 110% | [3] 107% | [4] 85.4% | [5] 87.6% | [6] 106% | [7] 89.4% | [8] 114% | [9] 100% | [10] 99.1% | [11] 94.8% | [12] 103% | [13] 76.5% | [14] 90.5% | [15] 81.7% | [16] 106% | [17] 95.5% | [18] 99.3% | [19] 114%

CN1CCN(Cc2ccc(NC(=O)c3[nH]ncc3Nc3ncnc4c3CCC4)cc2)CC1
inactive: [7] 31.2% | [9] 37.7% | [10] 21.7% | [11] 13.7% | [14] 15.4%
active: [1] 5.56% | [2] 6.23% | [3] 4.81% | [4] -11.8% | [5] -49.7% | [6] 4.07% | [8] -37.8% | [12] 9.71% | [13] -22.6% | [15] 9.21% | [16] 9.53% | [17] 9.97% | [18] 7.49% | [19] 5.62%
